Data on 88 compounds can be found in PubChem BioAssay AID743279 (National Center for Advancing Translational Sciences (NCATS), 2014).

The whole screen tested about 360,000 compounds, of which about 17,000 (4.7%) were called active. Roughly 5% stayed inconclusive and do not appear here. For the sample, actives were picked, then their nearest neighbours and some compounds at random. Unmarked numbers belong to inactive results. No stated cut-off is given here; in the data, active means activity change below about -50%; inconclusive means mostly about -30% to -49%; inactive means weaker than that.
On the % scale 0 is the no-effect control and ±100 the full control effect.

This assay can be described thus: qHTS for Inhibitors of Inflammasome Signaling: IL-1-beta AlphaLISA Primary Screen. The note with it: THP-1 LPS/ATP IL-1B secretion, 16 h; at 57.5 µM, active compounds read low. The method, boiled down:
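THP-1 cells pretreated 1 hr with compounds (up to 57.5 uM final), then stimulated with LPS (250 ng/mL final) plus ATP (1.25 mM final); secreted IL-1B measured by AlphaLISA after 16 hr, decreased signal indicating inhibition.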
(Quantitative high-throughput screening tests each substance at several concentrations.)
`COCCCNC(=O)CSc1nc2ccc(N3CCOCC3)cc2c(=O)n1CCc1ccccc1`: the activity change is -8.48%.
On to `C[C@]12CC[C@H](O)CC1=CCC1C2CC[C@@]2(C)C1CC[C@@H]2NC(=O)CCC(=O)O` (stereo partly drawn), for which the activity change is 14.7%.
With `O=C(CN1CCCCCC1)Nc1ccc(S(=O)(=O)N2CCCCC2)cc1` the figure was -59.2% (active); with `CCOCC(=O)Nc1ncc(S(=O)(=O)c2ccc([N+](=O)[O-])cc2)s1`, 20.1%.
With `Clc1ncn(CCOc2ccccc2)c1Cl` the figure was -9.73%; with `CCOC(=O)C1=C(C)N(C[C@@H]2CC[C@@H](Cc3ccc(-c4ccccc4)cc3)O2)C(=O)NC1c1ccc([N+](=O)[O-])cc1` (stereo partly drawn), -63.7% (active); with `O=C(N=C1SC2CS(=O)(=O)CC2N1Cc1ccccc1)c1ccccc1` (stereo not drawn), -24.4%.
In the case of `CCOc1ccc(N(C(=O)c2snc(C(N)=O)c2N)C(C(=O)NCC2CCCO2)c2c[nH]c3ccccc23)cc1` (stereo not drawn) it was -52.3% (active); in that of `COc1ccc(CNC(=O)COC(=O)C2=Cc3ccccc3OC2)cc1`, 1.65%; in that of `C=CCn1c(CCNC(=O)c2ccccc2F)nnc1SCC(=O)Nc1ccc(OC)cc1`, 0.328%.
Regarding `CCN(CC)CCOC(=O)c1ccc(NC(=O)CNC(=O)c2ccccc2)cc1`, the activity change was 7.44%.
With `CS(=O)(=O)N1CCc2nc(-c3ccccc3)sc2C1`, the activity change is 54.3%.
With `CCNC(=O)C1CCCN(C(=O)c2ccc(OC)cc2OC)CC1` (stereo not drawn) the figure was 5.59%.
For the compound `CC(=O)Nc1ccc(S(=O)(=O)NCC(=O)OCc2cc(=O)oc3ccc4ccccc4c23)cc1`, the activity change is -58.2% (active).
Consider `COC(=O)COc1ccc2c(c1C)O/C(=C\c1ccco1)C2=O`, for which the activity change was -8.17%.
In the case of `Cc1ccc(C(=O)/C=C/c2c(C)nn(-c3ccccc3)c2Cl)cc1`, the activity change is -95% (active).
As for `O=S(=O)(NCC1CCCO1)c1ccc2ccccc2c1` (stereo not drawn), the activity change is 1.02%.
On to `O=C1CS(=O)CN1c1ccc(Oc2ccccc2)cc1` (stereo not drawn), for which the activity change was 15%.
On to `CCn1cc(CN2CCCC(CNS(=O)(=O)Cc3ccccc3)C2)cn1` (stereo not drawn), for which the activity change is 7.8%.
On to `Cn1ncc([N+](=O)[O-])c1C(=O)Nc1cc(Cl)ccc1Cl`, for which the activity change is -5.95%.
In the case of `CCOC(=O)N1C(=O)C[C@](Sc2ccc(C)cc2)(C(=O)OC)[C@H]1c1ccccc1`, the activity change was -13.1%.
With `CCCCCCCCCCCCN1C(=O)CSC1c1cccnc1` (stereo not drawn) the figure was -56.2% (active); with `O=C(COC(=O)/C=C/c1ccc(OC(F)F)cc1)NC1CCCCC1`, 17.5%.
With `Oc1ccc(/C=N/N(Cc2ccccc2)c2ccccc2)cc1` the figure was -72.7% (active); with `COc1ccc(NC(=O)CSc2nc(C)cs2)cc1`, 15.6%.
As to `O=C1NN(c2ccccc2)C(=O)/C1=C/c1ccc(-c2cccc(C(=O)O)c2)o1`, the activity change was -4.59%.
Consider `O=C(Nc1cc(F)ccc1F)c1ccc2c(=O)n3c(nc2c1)CCC3`, for which the activity change is -13.9%.
As to `N#Cc1ccc(-c2ccc(Cl)cc2)nc1Oc1ccc(F)cc1`, the activity change is 30%.
Turning to `OC(CNCC1CCCO1)Cn1c2ccc(Br)cc2c2cc(Br)ccc21` (stereo not drawn), the activity change was -62.5% (active).
With `Cc1ccc(S(=O)(=O)N2CCN(c3ncnc4ccccc34)CC2)cc1` the figure was -9.9%.
In the case of `C[C@@H](NC(=O)OC(C)(C)C)c1nnc(S(=O)(=O)Cc2ccccc2)o1` it was -70.3% (active); in that of `O=C(C=CC(=O)Nc1ccc(F)cc1F)Nc1ccc(F)cc1F`, 36.7%.
Take `CN(C)CCOC1c2ccccc2-c2ccccc21`: the activity change is -24.9%.
With `CCC(C(=O)NC1CCCC1)N(C(=O)c1snc(C(N)=O)c1N)c1ccc2c(c1)OCCO2` (stereo not drawn) the figure was -12.2%.
In the case of `CCC(C)CN1C(=O)CSCC1(C)C(=O)NCc1ccccc1` (stereo not drawn) it was -5.63%; in that of `COc1ccc2c(c1)CCC/C2=N\OC(=O)c1ccccc1F`, -13.5%; in that of `CC1(C(=O)O)CCCN(C(=O)/C=C/c2ccccc2)C1` (stereo not drawn), 17.4%.
With `NC(=O)c1ccc(NC(=O)COC(=O)c2c3c(nc4ccccc24)/C(=C\c2ccc4c(c2)OCO4)CCC3)cc1` the figure was -3.47%; with `CCOC(=O)CSc1nnc(CNc2ccc(F)cc2)o1`, 3.99%; with `CC(C)CCNC(=O)c1[nH]c(C(F)(F)F)nc1-c1ccccc1`, 28.5%.
For `Cc1ccc2cccc(OCCCOc3ccccc3CO)c2n1`, the activity change was -5.38%.
With `COC(=O)C[C@H]1C[C@@H]2c3cc(NC(=O)Nc4ccccc4)ccc3O[C@@H]2[C@@H](CO)O1` the figure was 9.89%; with `COCCSc1nnc(NC(=O)CCS(=O)(=O)Cc2ccccc2)s1`, 1.75%.
In the case of `COCCNC(=O)/C(C#N)=C/c1cccc(OCc2ccccc2)c1` it was -8.24%; in that of `O=C(Cc1ccc([N+](=O)[O-])cc1)NCCc1ccc2c(c1)OCO2`, 0%; in that of `O=C(COC(=O)Cn1cnc2ccccc2c1=O)NCC12CC3CC(CC(C3)C1)C2`, -52.9% (active).
As to `N#Cc1c(N)nc2c3c(sc(=N)c2c1N)NC(=O)CC3c1ccccc1Cl` (stereo not drawn), the activity change was 36.3%.
In the case of `CCOC(=O)CNC(=O)CSc1ncccc1-c1nc2ccccc2[nH]1` it was 16.2%; in that of `CCC(C)NC(=O)c1ccc(NC(=O)CC2SC(N3CCCCC3)=NC2=O)cc1` (stereo not drawn), -15.8%; in that of `Cc1nn(-c2ccccc2)c(Cl)c1/C=C/C(=O)c1ccc(O)cc1`, -94.5% (active).
In the case of `COc1cccc(OC)c1C(=O)Nc1ccc2c(c1)n(C)c(=O)n2C` it was 0%; in that of `O=S(=O)(c1ccc(F)cc1)N1CCN=C1SCc1cccc(F)c1`, 12.9%.
On to `CCc1ccc(OCC2c3cc(OC)c(OC)cc3CCN2C(C)=O)cc1` (stereo not drawn), for which the activity change was -10.3%.
On to `Cc1noc(C)c1COc1ccc(C(=O)NCCOc2ccccc2)cc1`, for which the activity change was -10.6%.
With `COc1ccccc1CNC(=O)CCCN1C(=O)NC2(CCCC2)C1=O` the figure was 10.6%; with `Nc1nnc(SCCN2C(=O)c3ccccc3S2(=O)=O)s1`, 10.6%; with `Clc1cccc(Cc2c(-c3cccc(Cl)c3)nc3ccc(Cl)cn23)c1`, 64.9%.
Turning to `COc1ccc(-c2cnc3c(c2)C(=O)N([C@H](C)CO)C[C@@H](C)[C@H](CN(C)Cc2ccccc2)O3)cc1`, the activity change is -26.2%.
With `COc1ccc(S(=O)(=O)N2CCN(C)CC2)c(C)c1`, the activity change is -5.01%.
With `COc1cccc(NC(=O)C2(C)CCN2C(=O)CCC2CCCC2)c1` (stereo not drawn), the activity change was 12.2%.
`O=C(NCCc1cccc(F)c1)C1CC(O)CN1C(=O)Nc1ccccc1` (stereo not drawn): the activity change is 22.4%.
With `Cc1ccc(-c2cnc(C(O)c3cc(Cl)cc(Cl)c3)[nH]2)cc1` (stereo not drawn), the activity change was 6.64%.
With `COc1ccc(/C=C/C(=O)c2cc(Br)ccc(=O)c2O)cc1` the figure was -2.15%.
As to `O=C(c1c(F)cccc1Cl)N1CCN(c2ccccn2)CC1`, the activity change is -9.43%.
In the case of `O=C(Cc1ccc(Cl)c(Cl)c1)Nc1ccc(SC(F)F)cc1` it was -96% (active); in that of `CC(=O)c1c(C)[nH]c(C(=O)COC(=O)c2cccc(S(=O)(=O)N(C)c3ccccc3)c2)c1C`, -12.5%; in that of `O=C(CCCN1C(=O)/C(=C/c2cccs2)SC1=S)Nc1ccc(O)cc1`, -71.2% (active).
In the case of `NS(=O)(=O)c1ccc2nc(NC(=O)C3=COCCO3)sc2c1` it was 4.02%; in that of `O=C1OCCN1C(=O)[C@H]1[C@H](c2ccc(F)cc2)C(c2ccccc2)=NN1c1ccc(Br)cc1`, -15.9%; in that of `COc1ccccc1CNC(=O)Cn1c(=O)oc2cc(Cl)ccc21`, -3.46%.
As to `O=C(OCc1cn([C@H]2C[C@H](c3ccccc3)N(C(=O)c3cccs3)C[C@@H]2O)nn1)c1ccccc1`, the activity change was 9.57%.
With `COC(=O)CCc1sc(Nc2ccc(Br)cc2)nc1-c1ccc(OC)cc1`, the activity change is -13.7%.
Consider `c1ccc(Nc2nc(N3CCOCC3)c3ccccc3n2)cc1`, for which the activity change was -109% (active).
In the case of `Cc1cccn2c(=O)c(/C=C(\C#N)C(N)=O)c(N3CCCCCC3)nc12` it was -18.7%; in that of `O=C(CCc1nc2ccccc2c(=O)[nH]1)OCC(=O)c1cccc(Cl)c1`, 0%; in that of `C[N+](C)(C)CCNC(=O)c1c[nH]c2ccccc12`, 24.4%.
With `CNc1cc(-c2c(OC)cccc2OC)ncn1` the figure was 22.1%; with `O=C(c1ccccc1)N1CCC(CC2CC(c3ccc(Cl)cc3)=NO2)(C(=O)NCC2CCCCC2)CC1` (stereo not drawn), -55.1% (active); with `COc1ccc(-c2nn(-c3ccccc3)cc2CN2CCCO2)c(F)c1`, -28.9%.
For the compound `CCCC(O)(CCC)C(=O)NN(C(=O)CCl)c1cccc(C)c1`, the activity change is -219% (active).
In the case of `O=C1NC(c2ccccc2)Cc2ccncc21` (stereo not drawn) it was -2.81%; in that of `O=[N+]([O-])c1ccc2c(c1)C(O)n1nc(-c3ccccc3)nc1S2` (stereo not drawn), -8.59%.
Take `Cc1cc(NCc2cccnc2)no1`: the activity change was 3.61%.
With `COc1ccc(Cn2nnc3c(=O)[nH]c(C4CCN(C(=O)c5ccccc5Cl)CC4)nc32)cc1`, the activity change is 0%.
Regarding `COc1ccc(-n2c(C)cc(C(=O)CN3C(=O)NC4(CCc5ccccc54)C3=O)c2C)cc1` (stereo not drawn), the activity change is -85.6% (active).
`Cc1ccc(-c2noc(CSc3nnc(-c4ccncc4)n3-c3ccc(F)cc3)n2)cc1`: the activity change was -15.2%.
With `COc1ccc(Cl)cc1C=CC=Nc1ccc(S(N)(=O)=O)cc1`, the activity change was -101% (active).
In the case of `c1ccc(-c2nnc(N3CCOCC3)c3ccccc23)cc1` it was -6.84%.
